Assay results as given in PubChem BioAssay (EPA / NIEHS).
Where a structure was tested more than once in an assay, its records may differ in their call. Calls of active or inactive are those of the source. How the source made its calls: active means hit-call score of the fitted dose curve at least 0.9, where 1 is the maximum; inactive means score below 0.9.

The molecules below were run against Bile acid receptor (Homo sapiens) (UniProt Q96RI1) (assay: ATG_IR1_CIS: Attagene CIS-FACTORIAL HepG2 Assay for human Nuclear Receptor Subfamily 1 Group H Member 4 (NR1H4), IR1 submotif (AID 2282946)). Conditions: IR1 reporter transcription, actives raise or lower the signal.
Description: ATG_CIS is a cell-based, multiplexed-readout assay that uses HepG2, a human liver cell line, with measurements taken at 24 hours after chemical dosing in a 24-well plate.ATG_IR1_CIS is one of 52 assay component(s) measured or calculated from the ATG_CIS assay. It is designed to make measurements of mRNA induction, a form of inducible reporter, as detected with fluorescence intensity signals by Reverse transcription polymerase chain reaction (RT-PCR) and Capillary electrophoresis technology.Data from the assay component ATG_IR1_CIS was analyzed into 1 assay endpoint. This assay endpoint, ATG_IR1_CIS, was analyzed with bidirectional fitting relative to DMSO as the negative control and baseline of activity. Using a type of inducible reporter, measures of mRNA for gain or loss-of-signal activity can be used to understand the reporter gene at the transcription factor-level as they relate to the gene NR1H4. Furthermore, this assay endpoint can be referred to as a primary readout, because this assay has produced multiple assay endpoints where this one serves a reporter gene function. To generalize the intended target to other relatable targets, this assay endpoint is annotated to the nuclear receptor intended target family, where the subfamily is non-steroidal.
Human liver HepG2 cells are transiently transfected with multiple reporter transcription units (MRTUs) in 6-well plates using FuGene 6 reagent (Roche; 3 ml FuGene/1 mg DNA). The MRTU constructs are regulated by a cis-regulating element (promoter). […] A major difference between the CIS and TRANS system is that in CIS activities of endogenous TFs are measured, whereas the TRANS assay evaluates changes in activities of exogenous, chimeric NR-Gal4 proteins. […] At the end of 24 hour incubation, total RNA was isolated using TriZol reagent (Invitrogen). The isolated RNA is then reverse-transcribed using oligo(dT) primer and Mo-MLV reverse transcriptase (Invitrogen) with DNAse I (Ambion) treatment for 30 min. The one-tenth of the produced cDNA was amplified by PCR using Taq DNA polymerase (Invitrogen) and two reporter sequence-specific primers. The PCR products were fluorescently labeled by primer extension with 6-arboxyfluorescein (6-FAM) 5'-labeled reporter sequence-specific primer (2 min at 95 C, 20 s at 68 C and 10 min at 72 C) and these products were digested with 5U of HpaI (New England Biolabs) for 2h at 37 C. The fragments were purified using Qiaquick PCR columns (Qiagen), analyzed on an ABI 3130xL genetic analyzer (Applied Biosystems) with peak positions identified by using a set of X-rhodamine (ROX)-labeled MapMarker1000 molecular weight standards (BioVentures). The raw capillary electrophoresis data was processed using Attagraph software (Attagene).

Chain of Bile acid receptor (Homo sapiens) (Q96RI1 whole entry, looked up): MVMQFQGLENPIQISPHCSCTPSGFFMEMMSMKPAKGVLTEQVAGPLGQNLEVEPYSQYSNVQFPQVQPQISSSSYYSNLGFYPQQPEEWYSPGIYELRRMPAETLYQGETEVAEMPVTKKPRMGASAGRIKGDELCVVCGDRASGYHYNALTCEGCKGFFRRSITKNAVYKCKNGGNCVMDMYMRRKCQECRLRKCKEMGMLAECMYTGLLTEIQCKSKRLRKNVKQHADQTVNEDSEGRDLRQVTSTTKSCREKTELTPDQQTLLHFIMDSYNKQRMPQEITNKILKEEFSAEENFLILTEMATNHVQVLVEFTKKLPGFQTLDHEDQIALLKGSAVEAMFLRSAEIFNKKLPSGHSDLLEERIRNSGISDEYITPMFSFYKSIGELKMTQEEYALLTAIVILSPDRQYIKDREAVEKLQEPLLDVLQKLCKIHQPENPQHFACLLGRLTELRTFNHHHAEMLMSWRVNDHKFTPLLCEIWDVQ

Compound	outcome	AC50
C[C@@H]1C[C@@H]([C@H](O)CC2CC(=O)NC(=O)C2)C(=O)[C@@H](C)C1	inactive	0.304 µM (active)
C=CC(=O)N(C)C	inactive	
COc1ccc(OC)c(C=O)c1	inactive	
NC(=S)Nc1ccccc1	inactive	
Clc1ccc(C2(Cn3cncn3)CC(Br)CO2)c(Cl)c1 (stereo not given)	inactive	
O=C(Cl)c1ccc(Cl)cc1	inactive	
N#CCCO	inactive	
CN(C)P(=O)(N(C)C)N(C)C	inactive	
OCc1ccco1	inactive	
CCC(C)(C)c1ccc(O)c(C(C)(C)CC)c1		5.81 µM (active)
CC(=O)OC(c1ccccc1)C(Cl)(Cl)Cl (stereo not given)	inactive	
CCOP(=S)(OCC)Oc1nc(Cl)c(Cl)cc1Cl		26.4 µM (active)
CCCCP(CCCC)CCCC	inactive	
CCCCCCCCCl	inactive	
O=C(c1ccccc1)C(Cl)Cl		5.81 µM (active)
CCC[CH2][Sn]([Cl])([Cl])[Cl]	inactive	
O=C(O)C(F)(F)C(F)(F)C(F)(F)C(F)(F)C(F)(F)C(F)(F)F	inactive	
CCN1CCC2(CC1)COc1cc3c(cc12)N(C(=O)c1ccc(-c2ccc(-c4nnc(C)o4)cc2C)cc1)CC3	inactive	
O=C1CCCN1	inactive	

Compound	outcome	AC50
CC(C)CCCCCCOC(=O)c1ccccc1C(=O)OCCCCCCC(C)C	inactive	
O=C1C2(Cl)C3(Cl)C4(Cl)C(Cl)(Cl)C5(Cl)C3(Cl)C1(Cl)C5(Cl)C24Cl (stereo not given)	inactive	7.38 µM (active)
CC(=[OH+])/C=C(/C)[O-].CC(=[OH+])/C=C(/C)[O-].CC(=[OH+])/C=C(/C)[O-].[Al]	inactive	
COP(=O)(OC)O/C(=C\Cl)c1cc(Cl)c(Cl)cc1Cl	inactive	
O=C(Nc1ccc2[nH]ccc2c1)c1cc2cc(F)ccc2n1Cc1cccc(F)c1		2.93 µM (active)
CCOP(OCC)OCC	inactive	
ClC1=C(Cl)[C@]2(Cl)[C@@H]3[C@@H](Cl)[C@@H](Cl)C[C@@H]3[C@@]1(Cl)C2(Cl)Cl	inactive	
O=C(OC1CCCCC1)c1ccccc1C(=O)OC1CCCCC1		28.9 µM (active)
COS(=O)(=O)c1ccc(C)cc1	inactive	
Nc1ncc([N+](=O)[O-])s1	inactive	
O=C(Cc1ccccc1)c1ccccc1	inactive	
CCCCOCCOC(C)=O	inactive	
CNC(=O)O/N=C/C(C)(C)S(C)=O (stereo not given)	inactive	
N#CCc1ccc(Cl)cc1	inactive	
COP(=O)(OC)OC	inactive	
C=C(C)C(=O)[O][Sn]([CH2]CCC)([CH2]CCC)[CH2]CCC		0.0112 µM (active)
CCOP(=S)(OCC)SCCS(=O)(=O)CC	inactive	
Oc1c(I)cc(I)cc1I	inactive	
[O-][Cl+2]([O-])O	inactive	
